Data on 14 molecules can be found in PubChem BioAssay (NCATS).

Inconclusive results are not listed. A number with no mark means an inactive call. Calls of active or inactive are those of the source. Unless noted, the call rests on the fitted dose curve; in most records, active means well fitted curve in the direction sought with a large enough effect; inconclusive means small, poorly fitted or top-dose-only effect, or another doubt; inactive means no such curve, though single readings can be large; an effect the other way counts as inactive or inconclusive.

The target in assay [1] is Voltage-gated inwardly rectifying potassium channel KCNH2 (Homo sapiens) (UniProt Q12809). Briefly: qHTS Assay for Small Molecule Inhibitors of the Human hERG Channel Activity (AID 588834).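 Further: lower thallium flux fluorescence means stronger hERG block; nearly all actives have a fitted effect of over 50% in size.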 Further: potency means the concentration at half of the fitted maximal effect. Particulars: U2OS BacMam hERG, FluxOR thallium flux fluorescence; series mostly up to 46.1 µM. In short, it runs like this:
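Measured: FluxOR fluorescence after thallium stimulation in U2OS cells transduced with hERG by baculovirus. Compounds pre-incubated around 10 min; medium Opti-MEM with 2% FCS. AC50 from Hill equation.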

The target in assay [2] is Luciferin 4-monooxygenase (Photinus pyralis) (UniProt P08659). Briefly: Biochemical firefly luciferase enzyme assay for NPC (AID 624030).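 Further: purified P. pyralis luciferase at 10 nM with luciferin and ATP substrate; 0% = DMSO and -100% = full luciferase inhibition by PTC124 control; nearly all actives have a fitted effect of over 70% in size.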 Particulars: purified P. pyralis luciferase, luminescence, 5 min; series mostly up to 58.6 µM. In short, it runs like this: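 Purified P. pyralis luciferase at 10 nM in 50 mM Tris Acetate (final), luminescence read within 5 minutes of enzyme addition to compounds. Activity normalised to PTC124 versus DMSO; concentration-response curves classed by r2, magnitude and activity.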

Assay [3] is described as follows: S16 Schwann cell viability assay (CellTiter-Glo assay) (AID 624031).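 Further: native untransfected S16 rat Schwann cells; plate controls were DMSO-treated cells for no effect and cell-free wells for full effect; nearly all actives have a fitted effect of over 70% in size.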 Particulars: S16 rat Schwann cells viability, 24 h; series mostly up to 57.5 µM. In short, it runs like this:
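Counter-screen for cytotoxicity: parental S16 rat Schwann cells lacking the PMP22 reporters, treated 24 h with compound, viability from cellular ATP by CellTiter-Glo luminescence, normalized to DMSO (0%) and no-cell wells.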
A general note: ATP-based viability assays read luminescence as a measure of living cells.

The nature of assay [4]: S16 Schwann cell PMP22 intronic element firefly luciferase assay (AID 624032). Further: nearly all actives have a fitted effect of over 30% in size. Further: potency means the concentration at half of the fitted maximal effect. Particulars: S16 rat Schwann cells, PMP22 element FLuc, 24 h; series mostly up to 57.5 µM. In short, it runs like this:
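Rat S16 Schwann cells stably carrying firefly luciferase driven by a PMP22 intronic element, in 10% FBS, treated 24 h at 37 C. ONE-Glo luminescence normalized to PTC124 control and DMSO (0%); curves classed by r2, magnitude and activity.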

Assay [5] in a line: S16 Schwann cell PMP22 intronic element beta-lactamase assay (AID 624044; calls by dose curve;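 further: 0% = DMSO and -100% = potassium clavulanate positive control; nearly all actives have a fitted effect of over 15% in size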). Particulars: S16 rat Schwann cells, PMP22 element beta-lactamase FRET, 24 h; ratio activity, negative = inhibition: at 38.3 µM (top of the series) unless noted. A digest of the protocol:
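Rat S16 Schwann cells with beta-Lac driven by a PMP22 intronic element, compound-treated 24 h at 37 °C. LiveBLAzer FRET B/G read: 460 nm normalized to potassium clavulanate vs DMSO; 535 nm FRET as viability; concentration-effect curves classified.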

Chain of Voltage-gated inwardly rectifying potassium channel KCNH2 (Homo sapiens) (Q12809 whole entry, looked up): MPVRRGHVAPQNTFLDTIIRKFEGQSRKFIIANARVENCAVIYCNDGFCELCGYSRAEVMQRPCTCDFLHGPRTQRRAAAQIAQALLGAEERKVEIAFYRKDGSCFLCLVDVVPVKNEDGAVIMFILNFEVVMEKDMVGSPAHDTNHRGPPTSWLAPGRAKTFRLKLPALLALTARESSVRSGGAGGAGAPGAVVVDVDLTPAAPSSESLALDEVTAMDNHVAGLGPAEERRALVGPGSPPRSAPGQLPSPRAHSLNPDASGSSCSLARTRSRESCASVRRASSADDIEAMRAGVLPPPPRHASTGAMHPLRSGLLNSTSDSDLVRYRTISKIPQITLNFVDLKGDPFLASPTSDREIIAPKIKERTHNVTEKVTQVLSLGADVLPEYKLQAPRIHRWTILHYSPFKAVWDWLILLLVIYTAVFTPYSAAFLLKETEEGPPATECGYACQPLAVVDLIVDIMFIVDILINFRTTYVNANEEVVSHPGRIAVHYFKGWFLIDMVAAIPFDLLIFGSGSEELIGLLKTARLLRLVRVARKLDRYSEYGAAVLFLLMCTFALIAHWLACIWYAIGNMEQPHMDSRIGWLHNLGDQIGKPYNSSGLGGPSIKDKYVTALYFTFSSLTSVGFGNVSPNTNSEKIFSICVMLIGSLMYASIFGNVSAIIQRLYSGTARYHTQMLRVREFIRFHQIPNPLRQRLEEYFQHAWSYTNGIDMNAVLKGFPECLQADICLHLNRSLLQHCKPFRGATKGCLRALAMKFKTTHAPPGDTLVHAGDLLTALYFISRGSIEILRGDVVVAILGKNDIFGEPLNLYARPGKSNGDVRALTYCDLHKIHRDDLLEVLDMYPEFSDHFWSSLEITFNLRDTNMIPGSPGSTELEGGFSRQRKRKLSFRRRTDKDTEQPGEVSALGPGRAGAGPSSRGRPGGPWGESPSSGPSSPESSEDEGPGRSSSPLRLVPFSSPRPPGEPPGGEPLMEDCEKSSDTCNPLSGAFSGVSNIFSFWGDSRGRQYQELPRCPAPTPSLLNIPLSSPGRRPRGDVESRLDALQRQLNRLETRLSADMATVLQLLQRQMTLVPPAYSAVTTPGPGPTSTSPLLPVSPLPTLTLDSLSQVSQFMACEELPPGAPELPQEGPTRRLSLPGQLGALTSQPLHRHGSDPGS
Chain of Luciferin 4-monooxygenase (Photinus pyralis) (P08659 whole entry, looked up): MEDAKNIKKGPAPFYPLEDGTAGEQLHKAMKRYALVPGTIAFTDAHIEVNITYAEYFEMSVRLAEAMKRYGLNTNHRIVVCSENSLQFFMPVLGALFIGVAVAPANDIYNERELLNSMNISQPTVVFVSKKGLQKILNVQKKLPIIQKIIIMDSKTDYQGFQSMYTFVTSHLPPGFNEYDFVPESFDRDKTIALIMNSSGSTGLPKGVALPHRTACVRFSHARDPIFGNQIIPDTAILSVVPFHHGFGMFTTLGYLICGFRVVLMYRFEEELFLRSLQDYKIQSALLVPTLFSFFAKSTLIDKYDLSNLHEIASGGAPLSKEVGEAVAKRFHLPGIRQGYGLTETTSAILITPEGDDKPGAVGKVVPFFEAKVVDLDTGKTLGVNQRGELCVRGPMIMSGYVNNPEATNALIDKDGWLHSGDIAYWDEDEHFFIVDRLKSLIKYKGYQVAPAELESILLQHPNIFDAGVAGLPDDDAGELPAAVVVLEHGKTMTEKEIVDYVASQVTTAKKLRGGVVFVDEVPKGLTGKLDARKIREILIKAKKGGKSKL

`CC(C)CCCC(C)NC(C)C` (stereo unspecified): the Potency result in assay [1], in assay [2], in assay [3] and in assay [4] was “inactive” each time. Moreover, the ratio activity, negative = inhibition in assay [5] is 5.39%.

`O=P(O)(O)OC[C@H]1O[C@](O)(COP(=O)(O)O)[C@@H](O)[C@@H]1O`: the Potency result in assay [1], in assay [2], in assay [3] and in assay [4] was “inactive” throughout. Besides, the ratio activity, negative = inhibition in assay [5] is 3.08%.

With `CCCCC(CC)CCC(CC(C)C)OS(=O)(=O)O` (stereo unspecified), the Potency result in assay [1], in assay [2], in assay [3] and in assay [4] was “inactive” each time. In assay [5], the ratio activity, negative = inhibition is 0%.

Regarding `CCC(Cc1c(I)cc(I)c(O)c1I)C(=O)O` (stereo unspecified), the Potency result in assay [1], in assay [3] and in assay [4] was “inactive” throughout.

Take `CN1CCCC(CN2c3ccccc3Sc3ccccc32)C1` (stereo unspecified): the Potency in assay [1] was 12.6 µM (active). Moreover, the Potency entry in assay [2] and in assay [4] was “inactive” each time.

As for `O=C(/C=C/c1cccc(F)c1)NC1CC1`, the Potency result in assay [1], in assay [2] and in assay [4] was “inactive” throughout. Besides, in assay [5], the ratio activity, negative = inhibition was 2.97%.

Take `c1ccc2c(c1)OCC(CN1CCCCC1)O2` (stereo unspecified): the Potency entry in assay [1], in assay [2] and in assay [4] was “inactive” each time.

As for `O=C1CCC(=O)N1CO`, the Potency result in assay [1], in assay [3] and in assay [4] was “inactive” each time.

`CCN(CC)CCC(=O)N1c2ccccc2Sc2ccc(Cl)cc21`: the Potency is 14.1 µM (active) in assay [1] and 10.2 µM (active) in assay [4]. Moreover, in assay [2], the Potency entry was “inactive”.

In the case of `FC(F)OC(Cl)C(F)(F)F` (stereo unspecified), the Potency result in assay [1], in assay [3] and in assay [4] was “inactive” each time.

As to `Cc1ncc(C[n+]2csc(CCOP(=O)(O)O)c2C)c(N)n1`, the Potency entry in assay [1], in assay [2] and in assay [3] was “inactive” in each case. Besides, in assay [5], the ratio activity, negative = inhibition was -8.96%.

As for `CCCCCc1ccc(C)cc1O`, the Potency entry in assay [1], in assay [2] and in assay [4] was “inactive” in each case.

Regarding `CC/C=C\C/C=C\C/C=C\C/C=C\C/C=C\C/C=C\CCC(=O)O`, the Potency result in assay [1], in assay [2] and in assay [4] was “inactive” each time. In addition, in assay [5], the ratio activity, negative = inhibition is 0.57%.

Take `CC(=O)Oc1cccc(C(=O)O)c1OC(C)=O`: the Potency entry in assay [1] and in assay [2] was “inactive” in each case. Besides, in assay [5], the ratio activity, negative = inhibition was 10.8%.
